phage Ecoli inh – E. coli growth loss with phage present; growth absorbance; AID 651602; inhibition, % at 11.9 µM; 360,000 compounds, 0.26% hits; in the data active = inhibition above about 11%
PfHsp90 yeast 2 – reduces growth (ATP signal) of yeast expressing P. falciparum Hsp90; 310,000 compounds, 0.32% hits; inhibition, % at 9.4 µM; S. cerevisiae expressing PfHsp90, BacTiter-Glo ATP, 48 h; yeast lacking PDR1 and PDR3 efflux regulators;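 active = every replicate shows inhibition above about 80%, whatever the replicate mean, limit read from the data; inconclusive = mean inhibition reaches the set limit but some replicate falls short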;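 note: 0% = DMSO neutral controls and 100% = 20 µM radicicol positive controls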
Tat transport – inhibitors of E. coli Tat protein transport. E. coli MC4100 TorA-mCherry Tat export, fluorescence. inhibition, % at 10 µM. 340,000 compounds, 0.036% hits;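 active = mean replicate inhibition at least 50% and at least half of replicates individually reaching 50%; inconclusive = only one of the two criteria met; inactive = neither criterion met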;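 note: exported cargo escapes ClpAP degradation while cytoplasmic cargo is degraded and loses fluorescence; 0% = median of neutral control wells and 100% = median of NaSCN control wells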
E coli growth-1 – E. coli growth inhibition; OD600 absorbance (no concentration beside the values); Escherichia coli growth, OD600, 23 h; hits give low values; 330,000 compounds, 0.21% hits;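 active = OD600 absorbance below the run mean of sample wells minus 3.6 SD, in any replicate, cut at about 0.56 in these data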
AddAB inh – less growth of phage-infected E. coli with AddAB; E. coli expressing H. pylori AddAB, absorbance growth; inhibition, % at 11.9 µM; 330,000 compounds, 0.29% hits; in the data active = inhibition above about 12%;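 note: 0% = vehicle wells of infected cells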
E coli growth-2 – reduces bacterial viability in AddAB counter-screen; E. coli V3065 growth, OD600 absorbance, 18 h; inhibition, % at 11.9 µM; 330,000 compounds, 0.27% hits; AID 449728;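 active = inhibition above the campaign's mean inhibition across all tested compounds plus 3 SD, cut at about 9.9% in these data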;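 note: uninfected addAB+ strain grown without phage in ampicillin broth; 0% = DMSO wells and 100% = ciprofloxacin 0.95 µg/ml wells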
AddAB confirm – growth loss of T4-infected E. coli expressing H. pylori AddAB, confirmed. E. coli V3065 expressing H. pylori AddAB, T4 phage, OD; T4 phage with gene 2 nonsense mutations. shares compounds with AddAB inh. inhibition, % at 11.9 µM. 880 compounds, 64% hits;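 active = mean inhibition above a set limit taken from the earlier primary screen, cut at about 13% in these data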;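 note: higher means less bacterial growth since AddAB block lets phage replicate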
RecBCD counter – counter-screen: growth loss of RecBCD+ E. coli with mutant T4 phage; shares compounds with AddAB inh; E. coli V66 + mutant T4 phage, OD growth; inhibition, % at 11.9 µM; 880 compounds, 73% hits;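 active = mean inhibition above the mean of solvent-only control wells plus 3 SD, cut at about 4% in these data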;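 note: optical density read after an 18 h incubation at 37 °C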
bact viab count – reduces bacterial viability, AddAB inhibitor counter-screen; shares compounds with AddAB inh; absorbance (AddAB counterscreen); inhibition, % at 11.9 µM; 880 compounds, 35% hits; in the data active = inhibition above about 25%
RecBCD conf – growth loss of phage-infected V66 E. coli, RecBCD confirmation screen; shares compounds with phage Ecoli inh; E. coli V66 + T4 2- phage, growth OD; inhibition, % at 11.9 µM; 890 compounds, 45% hits; AID 651982;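 active = mean inhibition over triplicates exceeding the hit threshold derived in the original primary screen, cut at about 11% in these data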
Ecoli viability – inhibits E. coli viability, flagging RecBCD hits as nonselective | shares compounds with phage Ecoli inh | absorbance (OD) growth | inhibition, % at 11.9 µM | 890 compounds, 29% hits | AID 651983; in the data active = inhibition above about 20%;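 note: E. coli strain V66 grown with compound alone and no phage infection; 0% = bacteria with DMSO vehicle only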
AddAB phage OD – growth loss of phage-infected AddAB E. coli, RecBCD counter-screen; inhibition, % at 11.9 µM; E. coli expressing H. pylori AddAB + T4 phage, OD growth; gene 2 mutant T4, recBCD-deleted host; shares compounds with phage Ecoli inh; 890 compounds, 45% hits;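 active = mean inhibition above the solvent-only control wells' mean plus 3 SD, cut at about 22% in these data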;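 note: higher means less bacterial growth from phage killing when AddAB is blocked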
The depositor's hits bear a star; ? = inconclusive; . = no result given. An excerpt weighted towards active compounds, which were near 0.69% of everything screened.

SMILES	phage Ecoli inh	PfHsp90 yeast 2	Tat transport	E coli growth-1	AddAB inh	E coli growth-2	AddAB confirm	RecBCD counter	bact viab count	RecBCD conf	Ecoli viability	AddAB phage OD
COc1ccc(Nc2nnc(SCc3cn4c(C)cccc4n3)s2)cc1	14*	-16	-31	0.6	16*	16*	16*	12*	13	13*	18	19
Oc1ccc(N=Nc2n[nH]c(-c3ccccc3)n2)cc1	1	33	-6	0.62	2	4	.	.	.	.	.	.
NC(=O)c1oc2ccccc2c1NC(=O)c1ccc(F)cc1	3	-13	-5	0.71	-1	0	.	.	.	.	.	.
COc1nc(Oc2ccc(C=NO)cc2)nc(N(C)C)n1	.	.	.	0.7	.	.	.	.	.	.	.	.
CCCNC(=O)c1ccc2c(=O)c(O)c(-c3ccc(Cl)c([N+](=O)[O-])c3)[nH]c2c1	16*	-25	2	.	14*	11*	11	13*	12	10	12	14
CCOC(=O)c1ccc(-c2ccc(C3Nc4ccccc4C(=O)N3O)o2)cc1 (configuration not stated)	24*	-9	1	0.64	21*	22*	20*	21*	18	16*	18	14
NC(=O)c1oc2ccccc2c1NC(=O)c1ccc([N+](=O)[O-])o1	23*	-13	-3	0.49*	99*	99*	101*	26*	101*	18*	22*	100*
O=C(NNC(=O)c1ccc([N+](=O)[O-])o1)c1ccccc1	26*	14	-2	0.35*	68*	86*	103*	23*	70*	18*	21*	102*
Nc1nc(=S)c2ncn(C3CCCCC3)c2[nH]1	2	-10	-8	0.68	.	.	.	.	.	.	.	.
CN(C)/C=C/C(=O)c1ccccc1	0	-1	-2	0.69	4	0	.	.	.	.	.	.
Cc1ccc(C=NNc2cn[nH]c(=O)n2)o1	.	.	.	0.69	.	.	.	.	.	.	.	.
Cn1nnnc1N=N/C(=N/Nc1ccccc1)c1ccccc1	20*	97*	-1	.	25*	21*	25*	23*	22	11*	10	15
O=c1cnnc(N/N=C/c2ccccn2)[nH]1	42*	-25	-23	.	53*	41*	38*	44*	34*	37*	47*	47*
Cc1cc(NC(c2ccc(Cl)cc2)c2ccc3cccnc3c2O)no1 (configuration not stated)	23*	101*	-1	0.69	25*	33*	25*	23*	21	14*	15	25*
CC(C)C(=O)NC(c1ccc(Cl)cc1Cl)c1ccc2cccnc2c1O (configuration not stated)	19*	113*	3	0.65	20*	29*	20*	20*	19	11*	13	22*
COc1ccc(Br)cc1C=c1sc2nc(-c3ccco3)nn2c1=O	.	.	.	0.73	.	.	.	.	.	.	.	.
CCn1cc(C(=O)O)c(=O)c2cc(F)c(N3CCN(C(=O)Nc4ccccc4)CC3)cc21	97*	1	24	0.051*	101*	101*	103*	102*	102*	100*	102*	99*
COc1ccc(C=NNc2nnc(C)n2N)cc1OC	.	.	.	0.7	.	.	.	.	.	.	.	.
O=C1CCN(CCc2ccccc2)CCN1C(CO)c1ccccc1 (configuration not stated)	.	.	.	0.66	.	.	.	.	.	.	.	.
CN1CCN(c2ccc(NC(=O)c3ccc([N+](=O)[O-])o3)cc2Cl)CC1	23*	-23	-12	0.31*	99*	92*	98*	24*	95*	15*	20*	85*
O=C(CC1CC=CCCC(=O)OC(c2ccccc2)CNC1=O)NCCO (configuration not stated)	.	.	.	0.69	.	.	.	.	.	.	.	.
O=C1C2C3C=CC(CO)(O3)C2C(=O)N1c1ccc(-c2ccccc2)cc1 (configuration not stated)	.	.	.	.	2	1	.	.	.	.	.	.
Cc1ccc(/C=N/NC(=O)c2nnn(-c3nonc3N)c2CNc2ccccc2)cc1	2	2	-6	.	3	-1	.	.	.	.	.	.
NS(=O)(=O)c1ccc(N2N=C(c3ccccc3)CC2c2ccccc2Br)cc1 (configuration not stated)	2	-46	3	0.71	1	2	.	.	.	.	.	.
Nc1ncn([C@@H]2O[C@H](CO)[C@@H](O)[C@H]2O)c(=O)n1	62*	-9	-2	.	96*	93*	91*	29*	94*	48*	56*	103*
SMILES	phage Ecoli inh	PfHsp90 yeast 2	Tat transport	E coli growth-1	AddAB inh	E coli growth-2	AddAB confirm	RecBCD counter	bact viab count	RecBCD conf	Ecoli viability	AddAB phage OD
CCCCC(=O)NC(c1cccs1)c1cc(Cl)c2cccnc2c1O (configuration not stated)	17*	103*	-5	0.66	16*	18*	21*	17*	16	11	11	19
Cc1cccc2cc(C#N)c(N3CCOCC3)nc12	2	-6	-3	0.67	3	-1	.	.	.	.	.	.
CCN1C(=NCCCOC(C)C)NC(c2ccccc2)C(C(=O)OC)C1C (configuration not stated)	.	.	.	0.66	.	.	.	.	.	.	.	.
CCn1cc(C(=O)NN)c(=O)c2cc(F)c(N3CCOCC3)cc21	2	5	8	0.67	-2	2	.	.	.	.	.	.
CN(C)c1ccc(O)c2c1CC1CC3[C@@H](N(C)C)C(=O)C(C(N)=O)=C(O)[C@]3(O)C(=O)C1=C2O (some centres not stated)	99*	-12	149*	.	99*	102*	99*	98*	100*	93*	103*	103*
Cc1ccc2nc(-c3ccccc3O)c(Nc3ccc4c(c3)OCCO4)n2c1	5	-6	14	0.7	2	2	.	.	.	.	.	.
COC(=O)C(C)NC(=S)N1CCN(c2c(F)cc3c(=O)c(C(=O)O)cn(C4CC4)c3c2OC)CC1C (configuration not stated)	99*	15	17	0.067*	103*	102*	102*	100*	102*	104*	104*	104*
